The results in this text go back to PubChem BioAssay (NCATS).

A number with no mark means an inactive call. Results filed as inconclusive are left out. Active and inactive are the calls of the source. Calls follow the shape of the dose curve; as a rule, active = well fitted curve in the direction sought with a large enough effect; inconclusive = small, poorly fitted or top-dose-only effect, or another doubt; inactive = no such curve, though single readings can be large; an effect the other way counts as inactive or inconclusive. Where a SMILES comes first, the peptide text is derived from it. Bridges are numbered along the chain shown (N, C = ends).

In test [1] the target is Glutathione peroxidase 1 (Homo sapiens) (UniProt P07203). Description: Primary qHTS Assay for Inhibitors of Recombinant Selenoprotein Glutathione Peroxidase 1 (GPX1) (AID 1845191). Also: nearly all actives have a fitted effect of over 65% in size. Also: potency is read from the fitted curve at half-maximal effect. As to activity, negative = inhibition: % is scaled to controls: 0 for no effect and ±100 for the full control effect. The gist of the method: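 GR-coupled readout: NADPH consumption tracked by fluorescence, ex 340/em 450 nm, at t=0 and after 15 min at RT. Final mix 10 nM GPX1, 1 mM GSH, 0.5 mM CHP, 0.5 mM NADPH, 100 nM GR, 0.01% BSA, following 30 min enzyme–compound preincubation.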
Chain of Glutathione peroxidase 1 (Homo sapiens) (P07203 whole entry, looked up): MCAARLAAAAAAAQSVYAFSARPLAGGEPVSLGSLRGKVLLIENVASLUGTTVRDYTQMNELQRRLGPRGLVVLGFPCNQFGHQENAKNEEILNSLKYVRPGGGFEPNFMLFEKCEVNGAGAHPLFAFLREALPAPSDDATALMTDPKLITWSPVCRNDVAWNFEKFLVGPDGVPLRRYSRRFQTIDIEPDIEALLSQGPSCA
On the technique in general: Quantitative high-throughput screening tests each substance at several concentrations.

In test [2] the target is Phospholipid hydroperoxide glutathione peroxidase GPX4 (Homo sapiens) (UniProt P36969). Description: Primary qHTS Assay for Inhibitors of Recombinant Selenoprotein Glutathione Peroxidase 4 (GPX4) (AID 1845192). Also: nearly all actives have a fitted effect of over 65% in size. Also: potency is read from the fitted curve at half-maximal effect. As to activity change, negative = inhibition: series mostly up to about 50 µM; % is scaled to controls: 0 for no effect and ±100 for the full control effect. The procedure, abridged: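 Steps: GPX4 plus compound, 30 min RT; add GR/GSH/NADPH master mix; start with cumene hydroperoxide; read 340/450 nm fluorescence at 0 and 15 min. Finals were 200 nM GPX4, 1 mM GSH, 0.5 mM CHP, 0.5 mM NADPH, 100 nM GR.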
Chain of Phospholipid hydroperoxide glutathione peroxidase GPX4 (Homo sapiens) (P36969 whole entry, looked up): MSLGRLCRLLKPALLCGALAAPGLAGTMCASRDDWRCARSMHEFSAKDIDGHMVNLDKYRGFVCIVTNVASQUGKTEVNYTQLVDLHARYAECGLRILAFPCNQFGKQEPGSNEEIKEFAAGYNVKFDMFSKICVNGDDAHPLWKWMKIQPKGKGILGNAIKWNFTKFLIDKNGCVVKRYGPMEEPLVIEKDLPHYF

The target in test [3] is Luciferin 4-monooxygenase (Photinus pyralis) (UniProt P08659). Briefly: Primary firefly luciferase (FLuc) qHTS assay for identification of artifact compounds. (AID 1845220). Also: nearly all actives have a fitted effect of over 60% in size.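 As to activity change, negative = inhibition: series mostly up to about 54 µM; plate controls were DMSO vehicle for no effect and no enzyme for full effect.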 The gist of the method: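 Enzymatic FLuc inhibition assay: compounds pre-exposed to luciferin/ATP (10 uM each) for 15 min, then purified P. pyralis enzyme at 10 nM added. Read-out: luminescence at 5 min.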

Test [4] is described as follows: Primary fluorescence-based thiol-reactive (MSTI) qHTS assay for identification of artifact compounds. (AID 1845221). Also: nearly all actives have a fitted effect of over 65% in size. Also: potency is read from the fitted curve at half-maximal effect.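 As to activity change, negative = thiol reactive: series mostly up to about 54 µM; thiol-reactive compounds lower the probe fluorescence signal.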 The gist of the method: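 In PBS pH 7.4 with 2% DMSO, each compound met 4 uM MSTI for one hour at ambient temperature, shielded from light, before fluorescence detection.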
Test [5] has as its system Nanoluciferase (engineered Oplophorus gracilirostris luciferase). Briefly: Primary Nanoluciferase (NLuc) qHTS assay for identification of artifact compounds. (AID 1845222).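 Also: NLuc secreted into diluted conditioned medium of S16 cells; series mostly up to about 54 µM; 0% = DMSO and -100% = no enzyme.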 The gist of the method: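 S16 cell supernatant NLuc, 1:55; cpds qHTS; 15 min RT dark; Nano-Glo substrate 1:100, 5 min; luminescence; Hill fit of % inhibition.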

With `O=C(O)c1ccc(N2C(=O)/C(=C/c3ccc(-c4ccc([N+](=O)[O-])cc4)o3)C=C2c2ccccc2)cc1`, the Potency entry in test [1], in test [2] and in test [3] was “inactive” throughout. Also, the Potency in test [4] was 0.423 µM (active).
Consider `CCCN(CC)C(CC)C(=O)Nc1c(C)cccc1C` (stereo unspecified), for which the Potency entry in test [1] and in test [2] was “inactive” throughout.
Regarding `NCCCC[C@H](NC(=O)[C@@H]1CCCN1C(=O)[C@@H]1CSSC[C@H](NC(=O)CNC(=O)CNC(=O)CN)C(=O)N[C@@H](Cc2ccc(O)cc2)C(=O)N[C@@H](Cc2ccccc2)C(=O)N[C@@H](CCC(N)=O)C(=O)N[C@@H](CC(N)=O)C(=O)N1)C(=O)NCC(N)=O` (H-GGGCYFQNCPKG-NH2; disulfide 4-9), the Potency result in test [1] and in test [2] was “inactive” each time.
For the compound `O=P(O)(O)C(O)(Cc1cnc2ccccn12)P(=O)(O)O`, in test [1], the activity, negative = inhibition is -12.2% [at 0.4 µM]. Also, in test [2], the activity change, negative = inhibition was 0.142% [at 0.409 µM].
In the case of `FC(F)(F)c1ccc(CNc2ccc(Cc3c[nH]c4ncc(Cl)cc34)cn2)cn1`, the Potency entry in test [1] and in test [2] was “inactive” each time.
With `Cc1[nH]c(/C=C2\C(=O)Nc3ccc(S(=O)(=O)N(C)c4cccc(Cl)c4)cc32)c(C)c1C(=O)N1CCN(C)CC1`, the Potency entry in test [1], in test [2] and in test [3] was “inactive” each time.
Take `C/C(=C/C=C\C=C\Cc1cnco1)[C@@H](O)C(C)(C)C(N)=O`: the Potency entry in test [1], in test [2], in test [3], in test [4] and in test [5] was “inactive” in each case.
For the compound `COc1ccc2[nH]c(=O)c3c(c2c1)OC(C)(C)C=C3`, the Potency entry in test [1], in test [2], in test [3], in test [4] and in test [5] was “inactive” in each case.
On to `O=S1(=O)CCN(Cc2cc(NCC3CCOCC3)c3[nH]c(-c4ccccc4)cc3c2)CC1`, for which the Potency result in test [1], in test [2], in test [3] and in test [5] was “inactive” each time. Moreover, in test [4], the Potency is 1.19 µM (active).
With `Cc1nc(Nc2cnn(C3CCNCC3)c2)nc2c1N(C)C(=O)c1cc3ccccc3cc1N2C`, the Potency result in test [1], in test [2], in test [3] and in test [4] was “inactive” in each case.
For the compound `CC(C)(O)c1ccc2c(c1)ncn2-c1cccc(-c2ccccc2C#N)c1`, the Potency result in test [1], in test [2], in test [3], in test [4] and in test [5] was “inactive” in each case.
With `O=C1COC2(CCN(S(=O)(=O)c3ccc(-c4ccc5cccnc5c4)cc3)CC2)CN1C1CC1`, the Potency entry in test [1], in test [2], in test [3], in test [4] and in test [5] was “inactive” throughout.
`CN(C)CC1CCn2c(c(C3=C(c4cn(C)c5ccccc45)C(=O)NC3=O)c3ccccc32)C1` (stereo unspecified): the Potency result in test [1], in test [2], in test [3] and in test [4] was “inactive” in each case.
For the compound `COc1ccc(CCN(C)CCCOc2nsc(-c3ccccc3)n2)cc1OC`, the Potency result in test [1], in test [2], in test [3], in test [4] and in test [5] was “inactive” throughout.
As to `O=C(NCCN1CCC(n2c(=O)[nH]c3ccccc32)CC1)c1cc2cc(F)ccc2[nH]1`, the Potency result in test [1], in test [2], in test [3], in test [4] and in test [5] was “inactive” in each case.
Regarding `CC(=O)OCC(=O)[C@@]1(O)[C@H](C)C[C@H]2[C@@H]3C[C@H](F)C4=CC(=O)C=C[C@]4(C)[C@H]3[C@@H](O)C[C@@]21C`, the Potency result in test [1] and in test [2] was “inactive” in each case.
On to `CC[C@@H](C)Nc1cc(C(=O)NC2CC3CC[C@@H](C2)N3c2ccc(C(=O)C3CC3)cn2)c(C)cc1C(N)=O` (stereo partly specified), for which the Potency was 16.3 µM (active) in test [1] and 2.55 µM (active) in test [2]. The Potency entry in test [3] and in test [4] was “inactive” each time.
As for `C[C@@H]1CN(CC(=O)N2CC(C)(C)c3ncc(Cc4ccc(F)cc4)cc32)[C@@H](CN2CCOC[C@H]2C)CN1`, the Potency result in test [1] and in test [2] was “inactive” throughout.
For `COc1cc(-c2nc(N[C@H](CO)Cc3ccccc3)ccc2C(=O)NCCOc2ccccc2)cc(OC)c1OC`, the Potency result in test [1], in test [2], in test [3], in test [4] and in test [5] was “inactive” in each case.
For the compound `CC1(C)CC[C@]23CO[C@@]4(CCC5[C@@]6(C)CC[C@H](O[C@@H]7OC[C@H](O[C@@H]8O[C@H](CO)[C@@H](O)[C@H](O)[C@H]8O[C@@H]8OC[C@@H](O)[C@H](O)[C@H]8O)[C@H](O)[C@H]7O[C@@H]7O[C@H](CO)[C@@H](O)[C@H](O)[C@H]7O)[C@@](C)(CO)C6CC[C@@]5(C)[C@]4(C)C[C@H]2O)[C@@H]3C1` (stereo partly specified), the Potency entry in test [1] and in test [2] was “inactive” in each case. Besides, the outcome in test [3] was “inactive [at 11.6 µM]”. In test [4], the activity change, negative = thiol reactive is 317% [at 11.5 µM]. For the same compound, the activity, negative = inhibition in test [5] is 3.72% [at 11.6 µM].
Take `CC(=O)O[C@@H]1CC2C(C)(C)C(=O)C=C[C@]2(C)C2CC[C@@]3(C)[C@H](c4ccoc4)OC(=O)[C@H]4O[C@]43[C@@]21C` (stereo partly specified): the Potency entry in test [1], in test [2], in test [3], in test [4] and in test [5] was “inactive” in each case.
Turning to `COc1ccc(NC(=O)c2ccc(-c3ccc(C(=N)N)cc3C)cc2)cc1N1CCN(C)CC1`, the Potency result in test [1], in test [2], in test [3], in test [4] and in test [5] was “inactive” throughout.
